Measurements as given in PubChem BioAssay (NCATS).

target: Glucocorticoid receptor (Homo sapiens) (UniProt P04150); test: GR-EFC Redistribution (AID 451); conditions: CHO-K1 GR-EFC translocation, beta-gal luminescence, 2 h
Text: NIH Molecular Libraries Screening Centers Network [MLSCN]
NIH Chemical Genomics Center [NCGC]
The glucocorticoid receptor (GR) is a cytoplasmic receptor that belongs to the nuclear receptor family of ligand-dependent transcription factors. Upon glucocorticoid binding to its receptor, the glucocorticoid-GR complex translocates into the nucleus, where it binds as a dimer to specific DNA sequences (glucocorticoid response elements), enhancing or suppressing transcription of a wide variety of glucocorticoid-responsive genes. In addition to their important roles in normal physiology and metabolism, glucocorticoids are administered exogenously as treatments for a wide variety of allergic, autoimmune, and neoplastic conditions. Identification of compounds that modulate aspects of GR signalling would be useful in dissecting glucocorticoid response pathways as well as developing GR modulators with more targeted clinical effects.
Traditionally, GR modulators have been identified using receptor binding or direct transactivation assays. However, assays for glucocorticoid-dependent nuclear translocation can also be used to screen for compounds affecting GR signaling.
Immunocytochemical staining has been used to assay for GR translocation, but is not suitable for high throughout screening due to the multiple reagent addition and wash steps required. Recently, a novel cell-based GR assay in Enzyme Fragment Complementation (EFC) format was developed by DiscoveRx (Fremont, CA). The assay uses EFC of b-galactosidase (b-gal) as an indicator of GR-translocation in engineered CHO-K1 biosensor cells. The enzyme acceptor (EA) fragment of b-gal resides in the nucleus , as designed through the use of a proprietary set of sequence additions and modifications. The small peptide enzyme donor (ED) fragment of b-gal is fused directly to the C-terminus of GR, and is localized in the cytoplasm is the absence of receptor signaling. Upon binding to a GR ligand, the complex translocates to the nucleus, where intact enzyme activity is restored by complementation and b-gal activity is detected. We optimized this GR-EFC assay in homogenous 1536-well plate assay format for high throughput screening.
NCGC Assay Protocol Summary:
CHO-K1 cells stably expressing NLS-enzyme acceptor fragment (EA) of b-gal and GR-enzyme donor (ED) fragment of b-gal were maintained in F12 medium (Invitrogen, Carlsbad, CA) at 37 Celsius degrees under a humidified atmosphere containing 5% CO2 and 95% air. The medium contained 10% FBS, 2 mM L-glutamine, 50 U/ml penicillin 50 ug/ml streptomycin, and 250 ug/ml hygromycin and 500 ug/ml G418 (Invitrogen).
GR-translocation was measured beta-gal enzyme activity using the PathHunter Detection Kit containing cell membrane permeablizing reagent and beta-gal substrate (DiscoveRx, Fremont, CA). All compounds were screened as titrations from 0.6 nM to 46 uM final concentration. The assay was performed in 1536-well format as follows:
5 uL cell suspension (1,000 cells)/well
Incubation at 37 Celsius degrees for two hours
1.25 uL 1X detection buffer from the kit supplied by DiscoveRx
Incubation at room temperature for one hour
Read plate in luminescence mode in ViewLux plate reader (PerkinElmer)
Keywords: NIH Roadmap, MLSCN, MLI, MLSMR, GR-EFC, GREFC, qHTS, NCGC
Potency is read from the fitted curve at half-maximal effect.

Chain of Glucocorticoid receptor (Homo sapiens) (P04150 whole entry, looked up): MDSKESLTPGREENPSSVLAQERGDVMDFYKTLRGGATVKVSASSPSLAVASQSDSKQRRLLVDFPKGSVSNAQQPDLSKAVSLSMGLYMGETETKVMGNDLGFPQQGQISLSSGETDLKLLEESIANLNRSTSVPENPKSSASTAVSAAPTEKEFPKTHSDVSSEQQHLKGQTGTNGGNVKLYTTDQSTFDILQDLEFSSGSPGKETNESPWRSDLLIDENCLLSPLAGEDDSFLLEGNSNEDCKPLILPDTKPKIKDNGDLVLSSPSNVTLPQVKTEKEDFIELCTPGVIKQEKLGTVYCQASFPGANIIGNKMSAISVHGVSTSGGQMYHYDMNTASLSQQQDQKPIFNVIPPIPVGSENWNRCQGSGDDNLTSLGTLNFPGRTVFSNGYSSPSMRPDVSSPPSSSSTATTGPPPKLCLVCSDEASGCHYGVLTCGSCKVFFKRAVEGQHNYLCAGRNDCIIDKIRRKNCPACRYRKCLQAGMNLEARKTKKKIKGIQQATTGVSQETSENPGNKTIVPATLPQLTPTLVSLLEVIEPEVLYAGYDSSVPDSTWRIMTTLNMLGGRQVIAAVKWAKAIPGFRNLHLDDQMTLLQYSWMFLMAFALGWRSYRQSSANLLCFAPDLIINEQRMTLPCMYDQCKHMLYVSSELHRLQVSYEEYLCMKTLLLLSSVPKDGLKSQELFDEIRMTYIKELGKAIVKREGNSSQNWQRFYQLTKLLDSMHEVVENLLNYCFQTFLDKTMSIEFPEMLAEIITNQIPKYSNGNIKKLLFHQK

Potency, inactive:
CC(C)C[C@@H](CC(=O)N[C@@H](CCC(=O)O)CC(=O)O)NC(=O)[C@@H]1CNCC[C@H]1NC(=O)C[C@@H](NC(=O)C[C@H](Cc1c[nH]c2ccccc12)NC(=O)[C@@H]1CCCC[C@H]1N)C(C)C > 46 µM, C=C[C@@]1(C)C=C2CC[C@@H]3[C@](C)(CCC[C@@]3(C)C(=O)O)[C@H]2CC1 > 46 µM, COc1ccc2c(=O)cc(-c3ccc(O)cc3)oc2c1 > 46 µM, CN1CCN([C@@H]2Cc3ccccc3Sc3ccc(Cl)cc32)CC1 > 46 µM, COc1ccccc1-c1cc(=O)c2cc(O)ccc2o1 > 46 µM, CC(C)[C@@H](CC(=O)N[C@@H]1CCNC[C@H]1C(=O)N[C@H](CC(=O)N[C@@H](CCC(=O)O)CC(=O)O)Cc1ccccc1)NC(=O)C[C@H](Cc1c[nH]c2ccccc12)NC(=O)[C@@H]1CNCC[C@H]1N > 46 µM, CN1C[C@@H](C(=O)N[C@]2(C)O[C@]3(O)[C@H]4CCCN4C(=O)[C@H](Cc4ccccc4)N3C2=O)C[C@H]2c3cccc4[nH]cc(c34)C[C@@H]21 > 46 µM, CC(C)C[C@@H](CC(=O)N[C@@H](CCC(=O)O)CC(=O)O)NC(=O)[C@@H]1CCCC[C@H]1NC(=O)C[C@@H](NC(=O)C[C@H](Cc1c[nH]c2ccccc12)NC(=O)[C@@H]1CCCC[C@H]1N)C(C)C > 46 µM, CCCN(CCc1ccccc1)[C@H]1CCc2c(O)cccc2C1 > 46 µM, COc1cccc2c1C(=O)c1c(O)c3c(c(O)c1C2=O)C[C@](O)(C(C)=O)C[C@H]3O[C@@H]1C[C@H](N)[C@H](O)[C@H](C)O1 > 20.6 µM, CC(C)[C@@H](CC(=O)N[C@@H]1CCCC[C@H]1C(=O)N[C@H](CC(=O)N[C@@H](CCC(=O)O)CC(=O)O)Cc1c[nH]c2ccccc12)NC(=O)C[C@H](Cc1ccccc1)NC(=O)[C@@H]1CCCC[C@H]1N > 46 µM, C[C@@H]1C(=O)O[C@@H]2C[C@@]34[C@H]5C[C@@H](C(C)(C)C)[C@@]36[C@@H](OC(=O)[C@@H]6O)O[C@]4(C(=O)O5)[C@@]12O > 46 µM, C[N+](C)(C)[C@@H](C1=CCCC1=O)c1ccccc1 > 9.22 µM, COC(=O)[C@@H](NC(=O)c1cc(-c2ccccc2)nc2ccccc12)c1ccccc1 > 46 µM, O=C(/C=C\c1ccc(O)cc1)c1ccc(O)cc1O > 46 µM, CC1(C)[C@@H](O)CC[C@@]2(C)[C@H]1CC[C@]1(C)[C@H]2C(=O)C=C2[C@@H]3C[C@@](C)(C(=O)O)CC[C@]3(C)CC[C@@]21C > 46 µM, CC(=O)O[C@@H]1[C@H]([N+]2(C)CCCCC2)C[C@@H]2[C@@H]3CC[C@@H]4C[C@@H](OC(C)=O)[C@H]([N+]5(C)CCCCC5)C[C@@]4(C)[C@H]3CC[C@]21C > 46 µM, OCc1ccncc1.OCc1ccncc1.[Cl][Pt]([Cl])([Cl])[Cl] > 9.22 µM, CC(C)C[C@@H](CC(=O)N[C@H](CC(=O)N[C@@H]1CCNC[C@H]1C(=O)N[C@H](CC(=O)N[C@@H](CCC(=O)O)CC(=O)O)CC(C)C)C(C)C)NC(=O)[C@@H]1CCCC[C@H]1N > 46 µM, Cc1ccc2oc(-c3ccccc3)c(O)c(=O)c2c1 > 46 µM, NCCC[C@@H](CC(=O)N[C@@H]1CCNC[C@H]1C(=O)N[C@H](CC(=O)N[C@@H](CCC(=O)O)CC(=O)O)Cc1c[nH]c2ccccc12)NC(=O)C[C@H](CO)NC(=O)[C@@H]1CNCC[C@H]1N > 46 µM, CCCCCCCCCCCCCCCCCCNC(=O)OC[C@@H](COP(=O)([O-])OCC[n+]1ccsc1)OC > 46 µM, COc1ccccc1-c1oc2ccccc2c(=O)c1OC > 46 µM, C=C1C[C@@]23C[C@]1(O)CC[C@@H]2[C@]12C=C[C@@H](O)[C@@](C)(C(=O)O1)[C@@H]2[C@@H]3C(=O)O > 46 µM, CC1=CC(=O)CC(C)(C)[C@@]1(O)/C=C\C(C)=C\C(=O)O > 46 µM, CC(C)[C@@H](CC(=O)N[C@@H]1CCCC[C@H]1C(=O)N[C@H](CC(=O)N[C@@H](CCC(=O)O)CC(=O)O)Cc1c[nH]c2ccccc12)NC(=O)C[C@H](Cc1c[nH]c2ccccc12)NC(=O)[C@@H]1CCCC[C@H]1N > 46 µM, COc1cc2nc(N3CC=[N+](C(=O)c4ccco4)CC3)nc(N)c2cc1OC > 46 µM, CCOC(=O)C1=C(C)NC(C)=C(C(=O)OC)[C@H]1c1cccc(Cl)c1Cl > 46 µM, CC(C)C[C@@H](CC(=O)N[C@@H](CCC(=O)O)CC(=O)O)NC(=O)[C@@H]1CCCC[C@H]1NC(=O)C[C@@H](NC(=O)C[C@H](CO)NC(=O)[C@@H]1CCCC[C@H]1N)C(C)C > 46 µM, CC[C@@H]1[C@H]2CCCCN3[C@@H]2[C@@H](C[C@H]3[C@@H]2C[C@H](C)C(=O)O2)[C@@H]2[C@H]1OC(=O)[C@H]2C > 46 µM, C[C@H](O)[C@H](O)[C@@H](O)c1cnc2nc(N)[nH]c(=O)c2n1 > 46 µM, CC(C)[C@@H](CC(=O)N[C@@H]1CCCC[C@H]1C(=O)N[C@H](CC(=O)N[C@@H](CCC(=O)O)CC(=O)O)Cc1ccccc1)NC(=O)C[C@H](Cc1c[nH]c2ccccc12)NC(=O)[C@@H]1CNCC[C@H]1N > 46 µM, COc1cccc(-c2cc(=O)c3cc(O)ccc3o2)c1 > 46 µM, OC[C@@H]1O[C@@H](n2cnc3c(NCc4ccco4)ncnc32)[C@H](O)[C@H]1O > 46 µM, CCCCCCCCN[C@@H](C)[C@H](O)c1ccc(SC(C)C)cc1 > 20.6 µM, COc1cc2c(cc1OC)C(=O)N(C)CC2 > 46 µM, CC(C)C[C@@H](CC(=O)N[C@@H](CCCN)CC(=O)N[C@@H]1CCCC[C@H]1C(=O)N[C@H](CC(=O)N[C@@H](CCC(=O)O)CC(=O)O)Cc1c[nH]c2ccccc12)NC(=O)[C@@H]1CCCC[C@H]1N > 46 µM, CC(=O)[C@@H]1[C@H]2[C@@H](C(=O)[C@H]3OC[C@H]2O3)[C@@H]2C=Cc3ccccc3N12 > 46 µM, O=c1cc(-c2ccccc2O)oc2ccc3ccccc3c12 > 46 µM, CC(=O)O[C@@H]1CC[C@]2(C)[C@H]3CC[C@]4(C)[C@H](C[C@H]5CCCC[C@@]54C(C)=O)[C@@H]3CC(=O)[C@@]2(O)C1 > 46 µM
